Peg3 prom inh = Peg3 promoter activity inhibition; HeLa PEG-Prom luciferase reporter, luminescence, overnight; inhibition, % at 20 µM; 360,000 tested, 1.7% active;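 active means inhibition of at least 50% at 20 µM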
TROY NFkB inh = inhibitors of TROY-dependent NF-kB signaling; inhibition, % at 10 µM; 360,000 tested, 0.98% active; Q293 LMP1-TROYcd NF-kB luciferase reporter, 4 h;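 active means compounds whose plate-normalised and pattern-corrected inhibition of the luciferase reporter signal at the single screening dose is 50% or more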
CF NFkB inh = cystic fibrosis NF-kB activation inhibition. KKLEB NF-kB-GFP reporter, PAF-induced, GFP fluorescence overnight. inhibition, % at 5 µM. 360,000 tested, 0.86% active. AID 588850;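 active means at least 50% inhibition at 5 µM, scaled per plate between neutral and stimulator controls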;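 further: PAF is a Pseudomonas aeruginosa culture filtrate used as stimulus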
HIF-2a block = inhibitors of HIF-2a; 786-0 RCC cells HIF-2a reporter, luciferase luminescence, overnight; inhibition, % at 18.8 µM; 360,000 tested, 0.72% active;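 active means inhibition of the luminescence signal of 40% or more relative to plate controls, in a single-dose primary screen at 18.75 µM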
KKLEB tox = reduces viability of KKLEB cystic fibrosis airway cells | AID 602141 | 360,000 tested, 0.36% active | activity change (cytotoxicity), % at 5 µM | KKLEB CF airway cells viability, ATPlite luminescence, overnight; stronger effect = lower value; cells stimulated with P. aeruginosa culture filtrate;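 active means corrected activity change at or below -50% at 5 µM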
TWEAK-Fn14 inh = inhibitors of TWEAK-Fn14 interaction signaling; TWEAK-stimulated Fn14 reporter cells, luciferase luminescence, 8 h; inhibition, % at 10 µM; 360,000 tested, 2% active; AID 1159606; in the data active means inhibition above about 50%
Numbers stand for hits; . = inactive; / = not tested or not shown. The list is not random: actives were taken first. Their share in the collection is about 4%.

SMILES | Peg3 prom inh | TROY NFkB inh | CF NFkB inh | HIF-2a block | KKLEB tox | TWEAK-Fn14 inh
CCOC(=O)c1ccc2c(c1)n(CC)c(/C=C/N(C)c1ccccc1)[n+]2CC | . | . | . | . | . | .
CC(=O)N1CCN(S(=O)(=O)c2cccc(C(=O)N(Cc3ccccc3)c3cccc(C)c3)c2)CC1 | . | . | . | . | . | .
O=C(c1ccc(S(=O)(=O)Cc2cc(F)ccc2F)c([N+](=O)[O-])c1)N1CCCCC1 | . | . | . | . | . | 62.0
CC(C)Cc1ccc(-c2cc3nc(NCCc4ccc(S(N)(=O)=O)cc4)ccn3n2)cc1 | . | . | . | . | . | 54
O=S(=O)(c1ccccc1)c1nc(NCc2ccccc2)sc1Cl | . | . | . | . | . | .
COC(=O)c1cc(C(=O)c2cc(Cl)ccc2O)coc1=N | . | . | . | . | . | 70.2
CNc1ncnc(Sc2ccc(Cl)cc2)c1[N+](=O)[O-] | . | . | . | . | . | 86
COc1ccc(NC(=O)/C(Cl)=C(/Cl)S(=O)(=O)Cc2ccc(C)cc2)cn1 | 105.1 | 85.5 | 86.6 | 95.9 | -70.9 | 103.0
CNc1ccc(/C=C2\CSc3ccccc3C2=O)cc1[N+](=O)[O-] | . | 62.2 | . | . | . | 83.3
O=c1cc2c(=O)oc3cc(O)c(O)oc3c2c(O)c1O | . | . | . | . | . | 83
CCOc1ncccc1C(=O)OC(C)C(=O)Nc1ccc(Cl)cn1 (stereo not given) | . | . | . | . | . | .
CC(C)C[C@H]1CN([C@@H](CC(C)C)CN2CCCC2CN2C(=S)NC[C@@H]2Cc2ccc(O)cc2)C(=S)N1CC1CCCCCC1 (stereo not given in full) | 91 | . | . | . | . | .
COc1ccc(C(=O)c2[nH]c(N)c(C(=O)NCCc3c[nH]c4ccccc34)c2-c2ccc(C(F)(F)F)cc2)cc1 | / | . | / | . | / | .
COc1ccc(C(=O)Nc2ccc(NC(=O)c3ccccn3)cn2)cc1 | . | . | . | . | . | .
COc1ccccc1-c1nnc(NC(=O)c2ccc3c(c2)OCO3)s1 | . | . | 59 | . | -56 | .
CN(C)c1ccc(/C=C(\Cl)c2nc3ccccc3s2)cc1 | . | 73.1 | . | . | . | 91.5
Cn1c(=NC(=O)c2ccco2)sc2ccccc21 | . | . | . | . | . | .
CCN(CC(=O)NCc1ccc(F)cc1)C(=O)/C=C/c1ccc(S(=O)(=O)N(CC)CC)cc1 | . | . | . | . | . | .
Cc1nnc(NC(=O)CCn2c(=O)oc3ccccc32)s1 | . | . | . | . | . | .
CCOC(=O)c1sc(NC(=O)CSc2nnnn2-c2ccc(C)cc2)c(C(=O)OCC)c1C | . | . | . | . | . | .
CCCN(c1ccccc1C(=O)O)S(=O)(=O)c1ccc2c(c1)n(C)c(=O)n2C | . | . | . | . | . | .
Cc1c(/C=N/NC(=O)CNc2ccccc2)c2ccccn2c1C(=O)c1ccncc1 | . | . | . | . | . | 62
CN(C)CCCN1C(=O)c2cccc3c([N+](=O)[O-])ccc(c23)C1=O | 91 | . | . | . | . | .
COc1ccccc1S(=O)(=O)N[C@@H]1CC[C@@H](CCn2cc(C3CC3)nn2)O[C@@H]1CO | / | / | / | . | / | /
Cc1c(C(=O)OCC(=O)N(C)Cc2ccc(Cl)cc2)oc2ccccc12 | . | . | . | . | . | .
CCCN(CC(=O)Nc1ccccc1C)C(=O)COc1c(C)cccc1C | . | . | . | . | . | .
Clc1cccc2c1Sc1ccccc1CC2N1CCNCC1 (stereo not given) | 108 | . | . | . | . | .
CN1CCCCC1(C)C(=O)NCc1ccc(C(C)(C)C)cc1 (stereo not given) | . | . | . | . | . | .
CCCc1cc(-c2[nH]ncc2-c2ccc(C(=O)OCC)o2)c(O)cc1O | . | . | . | . | . | 59
COc1cccc(NC(=O)Nc2nccc(C)n2)c1 | . | . | . | . | . | 62

Screens: PubChem BioAssay, Sanford-Burnham Center for Chemical Genomics
